Reference: PubChem BioAssay

biological target: Neurogenic locus notch homolog protein 3 (Homo sapiens) (UniProt Q9UM47); test: NOTCH3 binders on small-molecule microarray, primary screen, biochemical, 635/667 nm fluorescence (AID 1096); conditions: NOTCH3 binding, 635 nm fluorescence, higher = more signal
Sequence (Q9UM47 whole entry, looked up): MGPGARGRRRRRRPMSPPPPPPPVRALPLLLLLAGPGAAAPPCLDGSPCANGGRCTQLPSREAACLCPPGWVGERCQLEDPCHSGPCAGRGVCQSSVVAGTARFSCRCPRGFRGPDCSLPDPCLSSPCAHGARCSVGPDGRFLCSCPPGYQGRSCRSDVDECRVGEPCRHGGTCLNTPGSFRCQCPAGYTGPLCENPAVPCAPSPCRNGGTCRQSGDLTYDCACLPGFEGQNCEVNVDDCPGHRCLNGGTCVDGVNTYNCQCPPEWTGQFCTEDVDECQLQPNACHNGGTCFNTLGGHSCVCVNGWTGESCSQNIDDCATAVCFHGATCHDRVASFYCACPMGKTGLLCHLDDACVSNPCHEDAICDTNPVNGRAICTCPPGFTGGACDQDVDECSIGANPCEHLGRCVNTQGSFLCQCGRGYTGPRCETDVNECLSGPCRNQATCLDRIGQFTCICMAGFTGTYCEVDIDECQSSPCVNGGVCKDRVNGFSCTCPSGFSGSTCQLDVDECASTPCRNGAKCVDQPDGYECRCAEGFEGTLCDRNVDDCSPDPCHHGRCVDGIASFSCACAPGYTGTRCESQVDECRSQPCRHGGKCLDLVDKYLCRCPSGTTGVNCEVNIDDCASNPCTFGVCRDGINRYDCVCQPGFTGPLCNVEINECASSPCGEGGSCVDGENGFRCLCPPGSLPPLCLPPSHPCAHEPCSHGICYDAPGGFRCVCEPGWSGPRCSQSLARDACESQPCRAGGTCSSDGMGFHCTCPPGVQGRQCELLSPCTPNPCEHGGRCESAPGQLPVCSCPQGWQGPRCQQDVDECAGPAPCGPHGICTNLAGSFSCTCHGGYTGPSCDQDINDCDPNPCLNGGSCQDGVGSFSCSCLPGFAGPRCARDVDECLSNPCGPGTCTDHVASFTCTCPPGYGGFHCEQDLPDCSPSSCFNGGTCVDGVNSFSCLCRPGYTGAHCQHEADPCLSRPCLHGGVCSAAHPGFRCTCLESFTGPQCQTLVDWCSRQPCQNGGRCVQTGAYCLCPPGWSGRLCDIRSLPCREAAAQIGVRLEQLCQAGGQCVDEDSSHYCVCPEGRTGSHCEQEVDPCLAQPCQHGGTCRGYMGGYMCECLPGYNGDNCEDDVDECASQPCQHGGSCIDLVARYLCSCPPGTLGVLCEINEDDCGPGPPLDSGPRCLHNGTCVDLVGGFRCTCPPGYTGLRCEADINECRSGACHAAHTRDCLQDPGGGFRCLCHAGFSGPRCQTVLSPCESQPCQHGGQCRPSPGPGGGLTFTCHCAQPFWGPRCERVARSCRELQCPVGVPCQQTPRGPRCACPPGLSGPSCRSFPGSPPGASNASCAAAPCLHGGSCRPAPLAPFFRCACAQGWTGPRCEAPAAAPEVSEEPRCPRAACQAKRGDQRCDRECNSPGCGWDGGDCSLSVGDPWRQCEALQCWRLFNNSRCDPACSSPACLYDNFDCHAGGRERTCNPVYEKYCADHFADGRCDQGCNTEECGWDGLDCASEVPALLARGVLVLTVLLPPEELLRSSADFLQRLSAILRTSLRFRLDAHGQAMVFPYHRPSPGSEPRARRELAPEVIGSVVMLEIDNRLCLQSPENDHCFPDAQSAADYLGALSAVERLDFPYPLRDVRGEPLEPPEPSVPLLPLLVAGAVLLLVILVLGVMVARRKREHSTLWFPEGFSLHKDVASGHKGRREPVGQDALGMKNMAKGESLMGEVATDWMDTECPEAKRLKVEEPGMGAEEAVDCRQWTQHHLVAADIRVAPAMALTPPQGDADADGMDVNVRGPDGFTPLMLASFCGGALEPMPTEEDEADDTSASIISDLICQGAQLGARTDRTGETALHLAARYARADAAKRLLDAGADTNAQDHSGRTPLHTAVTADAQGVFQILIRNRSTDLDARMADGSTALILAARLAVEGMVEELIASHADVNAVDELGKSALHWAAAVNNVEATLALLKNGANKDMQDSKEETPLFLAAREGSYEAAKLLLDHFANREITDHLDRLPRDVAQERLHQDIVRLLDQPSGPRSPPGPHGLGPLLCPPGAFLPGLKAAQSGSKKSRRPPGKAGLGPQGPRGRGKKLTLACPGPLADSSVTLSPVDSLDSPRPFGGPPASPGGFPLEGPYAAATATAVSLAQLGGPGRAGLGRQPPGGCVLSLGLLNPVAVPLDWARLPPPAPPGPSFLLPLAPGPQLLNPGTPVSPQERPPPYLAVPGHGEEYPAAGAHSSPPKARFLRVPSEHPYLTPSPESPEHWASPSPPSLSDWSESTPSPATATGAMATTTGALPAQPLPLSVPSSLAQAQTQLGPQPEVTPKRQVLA

Structure (SMILES)	composite z-score
COC(=O)c1ccc(OC)c(/C=C\CC(CCc2ccccc2)OC(C)=O)c1 (stereo not given)	-0.255
C[N+](C)(C)CCCC[C@@H]1NC(=O)[C@H]2C[C@@H](C(=O)NCCCCCCN)[C@@H](c3cccc(OCCO)c3)N2C1=O	1.07
C/C=C/[C@@H](CCn1cc([C@H](O)c2ccccc2)nn1)[Si](C)(C)c1ccc(OC)cc1	-0.498
CCCCCCCCCCC(O)C1C=CC2C(=O)NC(=O)C2N1Nc1ccccn1 (stereo not given)	0.243
COC(=O)[C@@]1(Cc2ccc(F)cc2)[C@H]2c3cc(C(=O)N(C)C)n(CCSCCO)c3C[C@H]2CN1C(=O)c1ccccc1	0.229
CC1CC/C=C\[C@H]2OC34C=CCN(Cc5ccccc5)C(=O)[C@H]3N(CCO)C(=O)[C@@H]4C2C(=O)O1 (stereo not given in full)	-0.127
C=C(COC)C(=O)CC[C@H](OC(=O)c1ccccc1-c1ccccc1C(=O)O)c1ccc(OCCO)cc1	0.615
C=CCC(OC(C)=O)[C@@H]1[C@@H](N(Cc2cc3ccccc3o2)C(=O)Cc2ccc(OC)cc2)c2cc(OCCCO)ccc2N1C(=O)c1ccc(-c2ccccc2)cc1 (stereo not given in full)	-1.09
CC1CC/C=C\[C@H]2OC34C=CCN(c5ccc(Cl)cc5)C(=O)[C@H]3N(C(CO)C(C)C)C(=O)[C@]4(C)C2C(=O)O1 (stereo not given in full)	0.161
O=C1O[C@@H](c2ccccc2)[C@@H](c2ccccc2)N2[C@@H](c3ccc(O)cc3)[C@]3(C(=O)Nc4ccc(C#CC5(O)CCCCCC5)cc43)[C@@H](C(=O)N3CCN(c4ncccn4)CC3)[C@H]12	0.886
CC[C@@H]1[C@@H]2C3C(=O)N(CC)C(=O)C3CC(=O)[C@@H]2[C@H](c2ccc(C)cc2)N1S(=O)(=O)c1ccc(C)cc1 (stereo not given in full)	0.919
COCCOC(=O)N1C(=O)[C@@]2(c3cc(C#CCCO)ccc31)[C@H](C(=O)NC[C@H](O)c1ccccc1)[C@H]1C(=O)O[C@H](c3ccccc3)[C@H](c3ccccc3)N1[C@@H]2c1ccccc1OCCO	1.07
C=CCOC(=O)[C@@H]1[C@H]2C(=O)O[C@H](c3ccccc3)[C@H](c3ccccc3)N2[C@H](c2ccc(OCCOC(=O)[C@@H]3C[C@@H]4C(=O)N[C@@H](CCCCNC(C)=O)C(=O)N4[C@@H]3c3ccc(O)cc3)cc2)[C@@]12C(=O)Nc1ccc(I)cc12	1.13
CC(C)CCC[C@@H](C)[C@H]1CC[C@@]2(C)C3=C(CC[C@]12C)[C@@]1(C)CC[C@H](OC(=O)c2ccc(N)cc2)C(C)(C)C1CC3 (stereo not given in full)	0.614
CCCN1C(=O)[C@@H]2Cc3c([nH]c4ccccc34)[C@@H](c3cccc(O)c3)N2C1=O	0.423
C=CCN1C(=O)[C@@]2(O[C@@H](CCn3cc([C@H](O)c4ccccc4)nn3)[C@H]([Si](C)(C)c3ccc(OC)cc3)[C@H]2C)c2cc(NC(=O)c3ccc(OC)cc3)ccc21	0.422
COc1ccc([Si](C)(C)[C@@H]2[C@@H](CC(=O)N(CCO)Cc3ccccc3)O[C@]3(C(=O)N(Cc4ccc(N5CCOC5=O)cc4)c4ccccc43)[C@H]2C)cc1	0.643
COCCOC(=O)N1C(=O)[C@@]2(c3cc(C#Cc4ccc(OC)cc4)ccc31)[C@H](C(=O)N1CCc3cc(OC)c(OC)cc3C1)[C@H]1C(=O)O[C@H](c3ccccc3)[C@H](c3ccccc3)N1[C@@H]2c1ccc(O)cc1	1.14
CC(C)CNC(=O)[C@@]1(C)c2ccccc2C(=O)N(Cc2ccccc2)[C@H]1c1ccc(CO)cc1	-0.643
COc1ccccc1CN1C(=O)c2ccccc2[C@](Cc2ccccc2I)(C(=O)NCCN2CCOCC2)[C@@H]1c1ccc(CO)cc1	1.09
CCCCCCC#C[Si](O[C@H](c1ccccc1)c1cn(Cc2cccc(Cl)c2)nn1)(C(C)C)C(C)C	0.487
COc1ccc([Si](C)(C)[C@@H]2[C@@H](CCO)O[C@]3(C(=O)N(Cc4ccccc4)c4ccc(N5CCCCC5=O)cc43)[C@H]2C)cc1	1.11
COC(=O)[C@@]1(Cc2ccc(F)cc2)[C@@H]2[C@@H](CC(=O)[C@H]2CC(=O)C(=O)N2CCCC2)CN1C(=O)c1ccccc1	1.03
COCCOC(=O)N1C(=O)[C@@]2(c3cc(C#CCCO)ccc31)[C@H](c1ccc(OCCO)cc1)N1[C@H](c3ccccc3)[C@H](c3ccccc3)OC(=O)[C@H]1[C@@H]2C(=O)N1CCc2cc(OC)c(OC)cc2C1	1.13
C=CC[C@]1(C(=O)NCC(O)CO)N=C(c2ccc(OCCCO)cc2)O[C@H]1c1ccccc1N=[N+]=[N-] (stereo not given in full)	-0.0588
